Test results as given in PubChem BioAssay (NCATS).
Inconclusive results are not listed. A number with no mark means an inactive call. The source made the active and inactive calls. Calls come from the whole dose curve; as a rule, active = well fitted curve in the direction sought with a large enough effect; inconclusive = small, poorly fitted or top-dose-only effect, or another doubt; inactive = no such curve, though single readings can be large or run the other way.

Test: qHTS Assay for Identifying Gametocytocidal Compounds (AID 743244);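 for max response: actives lower the fluorescent signal which means gametocytes are killed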
Settings: P. falciparum 3D7 stage III-V gametocytes, alamarBlue, 72 h; max response: hits give low values
How it was run: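 Stage III-V P. falciparum 3D7 gametocytes, 20,000 per well, were exposed to compounds for 72 h at 37C, 5% CO2. AlamarBlue was then added for 24 h and viability was read as fluorescence at Ex 525/Em 598 nm.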
% is set by controls: 0 for no effect and ±100 for the full control effect; potency is the fitted concentration of half-maximal effect.

Row | SMILES | Potency | max response
1 | CC(C)=CCC/C(C)=C/CC/C(C)=C/CC/C(C)=C/CC1=C(C)C(=O)c2ccccc2C1=O | 7.94 µM (active) | 
2 | CCOC(=O)Oc1c(OC)cc(C(=O)O[C@@H]2C[C@@H]3CN4CCc5c([nH]c6cc(OC)ccc56)[C@H]4C[C@@H]3[C@H](C(=O)OC)[C@H]2OC)cc1OC |  | 3.15%
3 | N=C(N)c1ccc(/C=C/c2ccc(C(=N)N)cc2O)cc1 |  | 21.7%
4 | C[C@@](Cc1ccc(O)c(O)c1)(NN)C(=O)O |  | -3.47%
5 | O=C1N=C2SCCN2C(=O)C1Cc1ccc(Cl)cc1 (stereo unspecified) |  | -5.09%
6 | C[C@]12CCC(=O)C[C@@H]1CC[C@@H]1[C@@H]2CC[C@]2(C)C=CC[C@@H]12 |  | -3.12%
7 | NC[C@@H]1CC[C@@H](N)[C@@H](O[C@H]2[C@H](O)[C@@H](O[C@H]3O[C@H](CO)[C@@H](O)[C@H](N)[C@H]3O)[C@H](N)C[C@@H]2N)O1 |  | 4.25%
8 | O=C(O)[C@@H]1C[C@H](CP(=O)(O)O)CCN1 |  | 11.7%
9 | CN=C1C=CC(=C(c2ccc(N(C)C)cc2)c2ccc(N(C)C)cc2)C=C1 | 3.55 µM (active) | 
10 | COc1ccc(C(=O)c2ccc(C)cc2)c(O)c1 |  | -6.86%
11 | O=C(O)c1cc(O)c2c(c1)[C@H]([C@H]1c3cc(C(=O)O)cc(O)c3C(=O)c3c(O[C@@H]4O[C@H](CO)[C@@H](O)[C@H](O)[C@H]4O)cccc31)c1cccc(O[C@@H]3O[C@H](CO)[C@@H](O)[C@H](O)[C@H]3O)c1C2=O |  | -8.85%
